# Results from the supplement of paper PMC6555819.
# Legend:
# Experiment in all cases: PBM binding z-score (relative to random genomic background probes); higher = stronger binding; sequences stand for … in GC…GCGATTGACAGCGTAGAATGAAGG
# [1] = test system: PPARg:RXRa DBDmut IVT, anti-RXR (DBD mutation: RXRa K156A/R161A, NR concentration 270 nM, RXRa partner concentration 90 nM)
# Method in brief: (§1)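 Custom Agilent 4×180K protein-binding microarrays carried double-stranded probes. Their 34-nt variable regions held direct-repeat seeds, single-nucleotide variants, half-site ablations and random human genomic background sequences. Arrays were incubated 1 h with ligand-free nuclear receptor dimers in PBS pH 7.4, 2% milk, 0.02% Triton X-100, 1 mM DTT, 0.2 mg/mL BSA and 0.4 mg/ml salmon testes DNA. Antibodies against each partner (one per run) detected binding, and scanned fluorescence was regression-normalized. Binding z-scores use random background probes as reference.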
# [2] = test system: PPARg:RXRa IVT, anti-PPARg (NR concentration 270 nM, RXRa partner concentration 90 nM)
# Method in brief: as §1
# [3] = test system: PPARg DBDmut:RXRa IVT, anti-PPARg (DBD mutation: PPARg1 K132A/R137A, NR concentration 270 nM, RXRa partner concentration 90 nM)
# Method in brief: as §1
# [4] = test system: PPARg DBDmut IVT, anti-PPARg (DBD mutation: PPARg1 K132A/R137A, NR concentration 270 nM)
# Method in brief: as §1
# [5] = test system: PPARg homodimer (NR concentration 180 nM)
# Method in brief: as §1
# [6] = test system: PXR:RXRa (NR concentration 270 nM, RXRa partner concentration 90 nM)
# Method in brief: as §1
# [7] = test system: PXR homodimer (NR concentration 270 nM)
# Method in brief: as §1
# [8] = test system: RARa:RXR (NR concentration 270 nM, RXRa partner concentration 90 nM)
# Method in brief: as §1
# [9] = test system: RARa homodimer (NR concentration 270 nM)
# Method in brief: as §1
# [10] = test system: RARb:RXRa (NR concentration 270 nM, RXRa partner concentration 90 nM)
# Method in brief: as §1
sequence,measurement,setting,value
AGTCAAAGTTCAGGACGAGGTAACGAAAAGCACG,PBM binding z-score,[1],0.0438
same,PBM binding z-score,[2],2.03
same,PBM binding z-score,[3],0.538
same,PBM binding z-score,[4],0.477
same,PBM binding z-score,[5],1.63
same,PBM binding z-score,[6],2.75
same,PBM binding z-score,[7],1.22
same,PBM binding z-score,[8],2.71
same,PBM binding z-score,[9],0.551
same,PBM binding z-score,[10],4.3
TCATATAGGTAAAGGTGGAAGTCGAACGATATGA,PBM binding z-score,[1],3.45
same,PBM binding z-score,[2],2.86
same,PBM binding z-score,[3],1.27
same,PBM binding z-score,[4],1.48
same,PBM binding z-score,[5],0.634
same,PBM binding z-score,[6],0.357
same,PBM binding z-score,[7],0.267
same,PBM binding z-score,[8],0.637
same,PBM binding z-score,[9],0.638
same,PBM binding z-score,[10],0.387
CGTTACGGGTCACTGACAGGTTATAGCATTTGGA,PBM binding z-score,[1],3.65
same,PBM binding z-score,[2],3.74
same,PBM binding z-score,[3],0.269
same,PBM binding z-score,[4],0.284
same,PBM binding z-score,[5],2.14
same,PBM binding z-score,[6],3.75
same,PBM binding z-score,[7],-0.254
same,PBM binding z-score,[8],4.61
same,PBM binding z-score,[9],0.338
same,PBM binding z-score,[10],3.93
TCATATAGGTAAAGCTGAAAGTCGAACGATATGA,PBM binding z-score,[1],3.57
same,PBM binding z-score,[2],2.35
same,PBM binding z-score,[3],0.591
same,PBM binding z-score,[4],1.09
same,PBM binding z-score,[5],-0.748
same,PBM binding z-score,[6],0.2
same,PBM binding z-score,[7],-0.49
same,PBM binding z-score,[8],0.193
same,PBM binding z-score,[9],-0.464
same,PBM binding z-score,[10],0.205
GCAGACAGGTGAAACGCATGTAACTCAGGGTGGC,PBM binding z-score,[1],0.516
same,PBM binding z-score,[2],0.404
same,PBM binding z-score,[3],-1.74
same,PBM binding z-score,[4],-0.927
same,PBM binding z-score,[5],-0.716
same,PBM binding z-score,[6],-0.307
same,PBM binding z-score,[7],-0.659
same,PBM binding z-score,[8],-0.0582
same,PBM binding z-score,[9],-0.606
same,PBM binding z-score,[10],0.532
TCTCGGAGGACCCGAAAGGTCAGAGCTCGACATC,PBM binding z-score,[1],1.1
same,PBM binding z-score,[2],0.853
same,PBM binding z-score,[3],-0.22
same,PBM binding z-score,[4],-0.929
same,PBM binding z-score,[5],1.7
same,PBM binding z-score,[6],3.45
same,PBM binding z-score,[7],-0.23
same,PBM binding z-score,[8],4.13
same,PBM binding z-score,[9],0.185
same,PBM binding z-score,[10],3.68
CCTGCTAGGTCATGGTAAGCTAATCTACAGTATG,PBM binding z-score,[1],4.44
same,PBM binding z-score,[2],3.92
same,PBM binding z-score,[3],0.752
same,PBM binding z-score,[4],0.561
same,PBM binding z-score,[5],1.24
same,PBM binding z-score,[6],1.15
same,PBM binding z-score,[7],-0.26
same,PBM binding z-score,[8],2.32
same,PBM binding z-score,[9],-0.305
same,PBM binding z-score,[10],3.87
ACAGACAGGTGATGAAGGTGACTCAGGCTATCAT,PBM binding z-score,[1],0.111
same,PBM binding z-score,[2],0.845
same,PBM binding z-score,[3],0.651
same,PBM binding z-score,[4],0.382
same,PBM binding z-score,[5],0.791
same,PBM binding z-score,[6],0.114
same,PBM binding z-score,[7],0.191
same,PBM binding z-score,[8],0.48
same,PBM binding z-score,[9],0.471
same,PBM binding z-score,[10],0.728
CCTATTAGTTGACCATAAGGGCAATCGAAGCTCG,PBM binding z-score,[1],0.549
same,PBM binding z-score,[2],0.361
same,PBM binding z-score,[3],0.362
same,PBM binding z-score,[4],0.72
same,PBM binding z-score,[5],1.56
same,PBM binding z-score,[6],0.609
same,PBM binding z-score,[7],0.878
same,PBM binding z-score,[8],0.531
same,PBM binding z-score,[9],2.18
same,PBM binding z-score,[10],1.38
CCTACTGCGCCATCAGGTCATTGATATCAACGTT,PBM binding z-score,[1],0.542
same,PBM binding z-score,[2],1.25
same,PBM binding z-score,[3],-0.701
same,PBM binding z-score,[4],0.364
same,PBM binding z-score,[5],1.76
same,PBM binding z-score,[6],1.98
same,PBM binding z-score,[7],0.943
same,PBM binding z-score,[8],2.03
same,PBM binding z-score,[9],0.602
same,PBM binding z-score,[10],1.76
TCTAGTTGGTCACAGAGGTCACACACGACGGGTA,PBM binding z-score,[1],2.85
same,PBM binding z-score,[2],4.35
same,PBM binding z-score,[3],1.86
same,PBM binding z-score,[4],0.876
same,PBM binding z-score,[5],6.9
same,PBM binding z-score,[6],5.58
same,PBM binding z-score,[7],2.89
same,PBM binding z-score,[8],6.16
same,PBM binding z-score,[9],4.36
same,PBM binding z-score,[10],4.28
CCTTACGGGTCACTCCAGCTTATAGCATCGGAGT,PBM binding z-score,[1],2.73
same,PBM binding z-score,[2],2.95
same,PBM binding z-score,[3],0.84
same,PBM binding z-score,[4],0.0391
same,PBM binding z-score,[5],1.95
same,PBM binding z-score,[6],2.52
same,PBM binding z-score,[7],0.285
same,PBM binding z-score,[8],3.54
same,PBM binding z-score,[9],0.557
same,PBM binding z-score,[10],3.56
